What all share (test): DAPPL (digital affinity profiling via proximity ligation, sequencing); 10 mM Tris-HCl pH 7.5, 50 mM NaCl, 1 mM DTT, 4% glycerol, room temperature, 30 min; GST-TFs on glutathione beads, 16-mer random dsDNA library, 0.1% formaldehyde crosslink after washing; high values mean tight binding
Settings in all cases: protein: recombinant; tags: N-terminal GST; dsDNA, one strand shown

The target in one assay is T1, ETV3L (Homo sapiens, UniProt Q6ZN32 1-361).
T1 sequence: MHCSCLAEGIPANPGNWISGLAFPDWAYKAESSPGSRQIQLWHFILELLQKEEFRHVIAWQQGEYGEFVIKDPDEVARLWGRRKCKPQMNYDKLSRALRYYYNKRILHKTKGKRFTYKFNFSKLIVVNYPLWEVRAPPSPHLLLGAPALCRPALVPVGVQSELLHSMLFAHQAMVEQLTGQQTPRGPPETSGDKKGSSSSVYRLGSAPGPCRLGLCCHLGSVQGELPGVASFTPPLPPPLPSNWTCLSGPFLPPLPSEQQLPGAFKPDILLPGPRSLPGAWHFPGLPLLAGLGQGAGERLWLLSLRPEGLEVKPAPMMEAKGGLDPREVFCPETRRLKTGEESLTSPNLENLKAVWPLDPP
The gist of the method: (§1)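 Pools of DNA-barcoded human transcription factors, expressed in yeast as GST fusions on glutathione beads and combined with a tag-only sample, were incubated with 200 nmole of a 16-mer random double-stranded DNA library. Incubation took 30 min at room temperature in Tris/NaCl/DTT/glycerol buffer and was followed by washing, 0.1% formaldehyde crosslinking, proximity ligation (BsaI/T4 ligase, 1 h, 37 °C), PCR amplification and sequencing on an Illumina NextSeq500. Binding signal is the ratio of a hexamer's read frequency for a factor to its frequency for the tag-only sample.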

A further assay deals with T2, ETS2 (Homo sapiens, UniProt P15036 1-469).
T2 sequence: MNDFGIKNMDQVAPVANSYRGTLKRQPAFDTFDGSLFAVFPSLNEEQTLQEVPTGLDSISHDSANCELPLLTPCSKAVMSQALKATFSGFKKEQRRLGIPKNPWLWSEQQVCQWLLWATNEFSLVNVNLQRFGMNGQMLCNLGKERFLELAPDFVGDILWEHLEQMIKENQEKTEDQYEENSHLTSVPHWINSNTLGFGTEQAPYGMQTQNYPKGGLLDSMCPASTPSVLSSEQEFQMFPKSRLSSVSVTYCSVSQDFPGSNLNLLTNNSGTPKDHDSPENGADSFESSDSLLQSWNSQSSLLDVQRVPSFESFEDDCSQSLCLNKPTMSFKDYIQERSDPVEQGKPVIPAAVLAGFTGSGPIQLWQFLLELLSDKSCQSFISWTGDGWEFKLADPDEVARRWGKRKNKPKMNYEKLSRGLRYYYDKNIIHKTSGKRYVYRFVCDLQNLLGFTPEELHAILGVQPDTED
The gist of the method: as §1

In a further assay the target is T3, ETV7 (Homo sapiens, UniProt Q9Y603 1-341).
T3 sequence: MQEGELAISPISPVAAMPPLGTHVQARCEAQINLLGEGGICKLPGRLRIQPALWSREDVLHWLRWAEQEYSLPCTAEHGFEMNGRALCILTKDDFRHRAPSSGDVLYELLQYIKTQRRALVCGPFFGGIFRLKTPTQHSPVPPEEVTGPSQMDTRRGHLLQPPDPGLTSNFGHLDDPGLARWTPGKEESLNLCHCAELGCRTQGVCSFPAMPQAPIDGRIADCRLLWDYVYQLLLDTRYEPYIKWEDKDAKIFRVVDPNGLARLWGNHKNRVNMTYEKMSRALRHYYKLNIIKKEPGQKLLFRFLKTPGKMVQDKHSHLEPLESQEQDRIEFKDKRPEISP
An outline of the steps:
as §1

In another assay the target is T4, ELF5 (Homo sapiens, UniProt Q9UKW6-2 1-255).
T4 sequence: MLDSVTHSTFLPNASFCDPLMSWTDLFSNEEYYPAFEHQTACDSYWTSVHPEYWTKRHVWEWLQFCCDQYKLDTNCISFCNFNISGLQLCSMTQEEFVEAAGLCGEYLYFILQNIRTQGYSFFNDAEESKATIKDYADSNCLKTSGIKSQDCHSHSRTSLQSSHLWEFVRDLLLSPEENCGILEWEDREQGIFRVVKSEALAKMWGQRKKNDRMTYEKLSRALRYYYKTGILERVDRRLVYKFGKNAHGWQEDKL
The gist of the method:
as §1

The target in a further assay is T5, ETV3 (Homo sapiens, UniProt P41162-2 1-143).
T5 sequence: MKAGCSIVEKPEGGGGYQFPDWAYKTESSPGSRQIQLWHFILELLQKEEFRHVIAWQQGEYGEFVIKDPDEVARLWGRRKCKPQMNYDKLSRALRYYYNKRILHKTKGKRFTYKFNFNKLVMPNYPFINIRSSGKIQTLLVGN
The gist of the method: as §1

The target of another assay is T6, SPDEF (Homo sapiens, UniProt O95238 1-335).
T6 sequence: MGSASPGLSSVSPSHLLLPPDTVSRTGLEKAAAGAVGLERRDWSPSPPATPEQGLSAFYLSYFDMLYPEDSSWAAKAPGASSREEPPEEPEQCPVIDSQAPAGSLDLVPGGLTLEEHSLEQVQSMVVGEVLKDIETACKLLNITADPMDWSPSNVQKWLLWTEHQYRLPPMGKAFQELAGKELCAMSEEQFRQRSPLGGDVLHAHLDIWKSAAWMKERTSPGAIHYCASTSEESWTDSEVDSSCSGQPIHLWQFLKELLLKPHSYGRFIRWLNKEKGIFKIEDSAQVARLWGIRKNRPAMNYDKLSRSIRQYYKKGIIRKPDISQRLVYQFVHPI
The gist of the method: as §1

For a further assay, the target named is ETV6 (Homo sapiens, UniProt P41212 1-452). An outline of the steps: as §1
The target in the next assay is T7, ERF (Homo sapiens, UniProt P50548 1-548).
T7 sequence: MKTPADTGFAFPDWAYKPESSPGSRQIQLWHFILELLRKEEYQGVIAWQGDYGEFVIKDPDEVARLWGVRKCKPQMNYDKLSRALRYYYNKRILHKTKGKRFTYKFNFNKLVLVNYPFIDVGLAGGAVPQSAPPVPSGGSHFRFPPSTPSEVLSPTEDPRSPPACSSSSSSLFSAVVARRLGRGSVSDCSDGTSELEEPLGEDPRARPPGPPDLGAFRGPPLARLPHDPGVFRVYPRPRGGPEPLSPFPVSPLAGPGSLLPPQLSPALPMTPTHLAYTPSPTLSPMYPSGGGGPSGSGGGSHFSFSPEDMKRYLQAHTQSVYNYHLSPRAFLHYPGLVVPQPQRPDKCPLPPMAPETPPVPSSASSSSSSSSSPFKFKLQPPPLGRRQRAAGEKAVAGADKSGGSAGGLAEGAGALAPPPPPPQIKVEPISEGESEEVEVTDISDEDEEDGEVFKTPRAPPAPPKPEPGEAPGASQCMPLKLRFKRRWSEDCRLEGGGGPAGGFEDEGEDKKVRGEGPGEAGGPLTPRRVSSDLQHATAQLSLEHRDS
The gist of the method: as §1

Sequence of ETV6 (P41212 whole entry): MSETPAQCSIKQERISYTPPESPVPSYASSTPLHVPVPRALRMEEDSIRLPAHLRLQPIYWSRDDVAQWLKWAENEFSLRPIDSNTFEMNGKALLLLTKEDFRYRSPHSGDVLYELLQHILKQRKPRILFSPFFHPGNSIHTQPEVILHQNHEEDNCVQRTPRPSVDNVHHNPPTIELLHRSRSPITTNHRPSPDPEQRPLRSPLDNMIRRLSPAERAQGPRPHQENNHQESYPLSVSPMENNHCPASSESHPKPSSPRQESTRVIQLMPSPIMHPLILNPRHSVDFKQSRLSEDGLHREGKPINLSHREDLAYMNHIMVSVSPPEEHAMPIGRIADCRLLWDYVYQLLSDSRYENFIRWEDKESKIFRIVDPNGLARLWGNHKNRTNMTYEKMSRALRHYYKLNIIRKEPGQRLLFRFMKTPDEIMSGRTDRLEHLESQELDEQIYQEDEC

As for TCATGA, the binding signal is 1.03 fold enrichment (6-mer frequency, TF over GST control) with ETV3L; 1.04 fold enrichment (6-mer frequency, TF over GST control) in the assay with ETS2; 1 fold enrichment (6-mer frequency, TF over GST control) with ETV7; 1.05 fold enrichment (6-mer frequency, TF over GST control) with ELF5; 1.06 fold enrichment (6-mer frequency, TF over GST control) with ETV3.
As for CTAGGC, the binding signal is 1.07 fold enrichment (6-mer frequency, TF over GST control) with ETV3L; 1.01 fold enrichment (6-mer frequency, TF over GST control) with ETS2; 1 fold enrichment (6-mer frequency, TF over GST control) with SPDEF; 1.2 fold enrichment (6-mer frequency, TF over GST control) in the assay with ETV7; 1.04 fold enrichment (6-mer frequency, TF over GST control) in the assay with ELF5; 1.09 fold enrichment (6-mer frequency, TF over GST control) with ETV3. In the assay with ETV6, the binding signal is 1.06 fold enrichment (6-mer frequency, TF over GST control).
Take ATCAGC: the binding signal with ETS2 was 1.09 fold enrichment (6-mer frequency, TF over GST control); in the assay with ETV6 it was 1.01 fold enrichment (6-mer frequency, TF over GST control).
With TGTGAC, the binding signal is 1.22 fold enrichment (6-mer frequency, TF over GST control) with ETV3L; 1.14 fold enrichment (6-mer frequency, TF over GST control) with ETS2; 1.2 fold enrichment (6-mer frequency, TF over GST control) with SPDEF; 1.12 fold enrichment (6-mer frequency, TF over GST control) with ETV7; 1.1 fold enrichment (6-mer frequency, TF over GST control) in the assay with ELF5; 1.17 fold enrichment (6-mer frequency, TF over GST control) with ETV3. Besides, in the assay with ETV6, the binding signal is 1.07 fold enrichment (6-mer frequency, TF over GST control).
Take CAAGGT: the binding signal with ETV3L is 1.12 fold enrichment (6-mer frequency, TF over GST control); in the assay with ETS2, 1.11 fold enrichment (6-mer frequency, TF over GST control); with SPDEF, 1.03 fold enrichment (6-mer frequency, TF over GST control); with ETV7, 1.1 fold enrichment (6-mer frequency, TF over GST control); with ETV3 it was 1.02 fold enrichment (6-mer frequency, TF over GST control); with ETV6, 1.01 fold enrichment (6-mer frequency, TF over GST control).
On to GAAAGA, for which the binding signal in the assay with ETV3L is 1.03 fold enrichment (6-mer frequency, TF over GST control); with ETS2, 1.02 fold enrichment (6-mer frequency, TF over GST control); in the assay with ETV7, 1.1 fold enrichment (6-mer frequency, TF over GST control); with ETV3, 1.01 fold enrichment (6-mer frequency, TF over GST control); with ETV6, 1.09 fold enrichment (6-mer frequency, TF over GST control).
Regarding TCATAA, the binding signal in the assay with ETV3L is 1 fold enrichment (6-mer frequency, TF over GST control); in the assay with ETS2 it was 1.01 fold enrichment (6-mer frequency, TF over GST control); with SPDEF it was 1.01 fold enrichment (6-mer frequency, TF over GST control); in the assay with ELF5, 1.02 fold enrichment (6-mer frequency, TF over GST control).
Consider GAACCA, for which the binding signal with ETV3L was 1.01 fold enrichment (6-mer frequency, TF over GST control); in the assay with ELF5, 1.01 fold enrichment (6-mer frequency, TF over GST control).
With GAATAT, the binding signal with ETV3L was 1.05 fold enrichment (6-mer frequency, TF over GST control); with ETS2 it was 1.05 fold enrichment (6-mer frequency, TF over GST control); with SPDEF, 1.02 fold enrichment (6-mer frequency, TF over GST control); in the assay with ETV7, 1.1 fold enrichment (6-mer frequency, TF over GST control); with ELF5, 1.12 fold enrichment (6-mer frequency, TF over GST control); in the assay with ETV3 it was 1.12 fold enrichment (6-mer frequency, TF over GST control). Besides, the binding signal in the assay with ETV6 is 1.07 fold enrichment (6-mer frequency, TF over GST control).
Turning to TGGGTT, the binding signal with ETV3L was 1.17 fold enrichment (6-mer frequency, TF over GST control); with ETS2, 1.06 fold enrichment (6-mer frequency, TF over GST control); with SPDEF, 1.05 fold enrichment (6-mer frequency, TF over GST control); with ELF5, 1.01 fold enrichment (6-mer frequency, TF over GST control); in the assay with ETV3 it was 1.02 fold enrichment (6-mer frequency, TF over GST control); with ETV6, 1 fold enrichment (6-mer frequency, TF over GST control).
In the case of TAAGCG, the binding signal with ETV3L is 1.03 fold enrichment (6-mer frequency, TF over GST control); with ETS2 it was 1.05 fold enrichment (6-mer frequency, TF over GST control); with ELF5, 1.01 fold enrichment (6-mer frequency, TF over GST control); with ETV3, 1.05 fold enrichment (6-mer frequency, TF over GST control); with ETV6, 1.01 fold enrichment (6-mer frequency, TF over GST control).
Consider GCAATG, for which the binding signal was 1.02 fold enrichment (6-mer frequency, TF over GST control) in the assay with ERF; 1.14 fold enrichment (6-mer frequency, TF over GST control) in the assay with ETV7; 1.03 fold enrichment (6-mer frequency, TF over GST control) with ETV3; 1.12 fold enrichment (6-mer frequency, TF over GST control) in the assay with ETV6.
As to TAGTCC, the binding signal is 1.12 fold enrichment (6-mer frequency, TF over GST control) in the assay with ETV3L; 1.06 fold enrichment (6-mer frequency, TF over GST control) with ETS2; 1.2 fold enrichment (6-mer frequency, TF over GST control) in the assay with SPDEF; 1.13 fold enrichment (6-mer frequency, TF over GST control) in the assay with ETV7; 1.06 fold enrichment (6-mer frequency, TF over GST control) with ELF5; 1.14 fold enrichment (6-mer frequency, TF over GST control) with ETV6.
For the sequence AGTAAT, the binding signal in the assay with ETV3L was 1.07 fold enrichment (6-mer frequency, TF over GST control); with ETS2 it was 1.15 fold enrichment (6-mer frequency, TF over GST control); with SPDEF, 1.1 fold enrichment (6-mer frequency, TF over GST control); with ETV7, 1.19 fold enrichment (6-mer frequency, TF over GST control); in the assay with ELF5, 1.2 fold enrichment (6-mer frequency, TF over GST control); with ETV3, 1.03 fold enrichment (6-mer frequency, TF over GST control). Moreover, the binding signal with ETV6 was 1.15 fold enrichment (6-mer frequency, TF over GST control).
For TCAGCA, the binding signal with ETS2 is 1.05 fold enrichment (6-mer frequency, TF over GST control); with ETV7, 1.11 fold enrichment (6-mer frequency, TF over GST control); with ETV6, 1.02 fold enrichment (6-mer frequency, TF over GST control).
As to AATCGA, the binding signal in the assay with ETV3L was 1.04 fold enrichment (6-mer frequency, TF over GST control); in the assay with ETV7, 1.08 fold enrichment (6-mer frequency, TF over GST control); with ETV3 it was 1.07 fold enrichment (6-mer frequency, TF over GST control); with ETV6 it was 1.01 fold enrichment (6-mer frequency, TF over GST control).

The values above are taken from publication PMC7862700, “An all-to-all approach to the identification of sequence-specific readers for epigenetic DNA modifications on cytosine”.
